Results as given in PubChem BioAssay AID765 (NMMLSC, 2007).
Calls of active or inactive are those of the source. Cut-off read from the data, not from the text of the source: active = inhibition above about 31%; inactive = the rest.

What follows are compounds tested against N-formyl peptide receptor 2 (Homo sapiens) (UniProt P25090) (assay: human FPR2 ligand displacement single-point screen – cell-based, flow cytometry, single concentration (AID 765)). Conditions: FPRL1-expressing cells, fluorescent ligand binding inhibition, hits give high values; at 5.1 µM unless noted.
Chain of N-formyl peptide receptor 2 (Homo sapiens) (P25090 whole entry, looked up): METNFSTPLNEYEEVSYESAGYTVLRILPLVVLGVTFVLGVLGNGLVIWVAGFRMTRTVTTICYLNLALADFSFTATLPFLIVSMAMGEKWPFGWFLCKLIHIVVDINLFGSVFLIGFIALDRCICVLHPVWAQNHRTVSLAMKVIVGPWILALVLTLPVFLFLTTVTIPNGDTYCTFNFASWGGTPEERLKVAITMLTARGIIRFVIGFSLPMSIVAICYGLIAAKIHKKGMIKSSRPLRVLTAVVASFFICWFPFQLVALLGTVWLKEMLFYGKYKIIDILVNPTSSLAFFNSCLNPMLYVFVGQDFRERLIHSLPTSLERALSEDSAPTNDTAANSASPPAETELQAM

Row | SMILES | inhibition
1 | O=C(O)C1CC=CCC1C(=O)N1CCN(c2nc(-c3ccccc3Cl)c3cc(Br)ccc3n2)CC1 (centres undefined) | -6.7% [at 4 µM] (inactive)
2 | Cc1ccc2nc(N3CCN(c4ccccc4Cl)CC3)nc(-c3ccccc3)c2c1 | 33.4% [at 5.4 µM] (active)
3 | COc1ccc(-c2cn3cccnc3n2)cc1NC(=O)c1ccc(C(F)(F)F)cc1 | -3.6% [at 5.4 µM] (inactive)
4 | COc1ccc(-c2cc(C#N)nc(N3CCN(c4ccccc4)CC3)n2)cc1 | 5.3% [at 6 µM] (inactive)
5 | Cc1ccc(C(=O)N2CCN(c3nc(-c4ccccc4)c4cc(Br)ccc4n3)CC2)cc1 | 18% [at 4.6 µM] (inactive)
6 | CCOC(=O)N1CCN(c2nc(-c3ccccc3Cl)c3cc(Br)ccc3n2)CC1 | -4.5% [at 4.7 µM] (inactive)
7 | COc1ccc(-c2cn3cccnc3n2)cc1NC(=O)c1cc(Br)ccc1Cl | 4.3% [at 4.9 µM] (inactive)
8 | COc1ccc(-c2nc(N3CCN(C)CC3)[nH]c(=O)c2C#N)cc1 | -9.7% [at 6.8 µM] (inactive)
9 | COc1ccc(-c2cc(C(F)(F)F)nc(N3CCN(c4ccc(F)cc4)CC3)n2)cc1OC | 5.4% [at 4.8 µM] (inactive)
10 | COc1ccccc1-c1cc(C(F)(F)F)nc(N2CCN(c3ccc(F)cc3)CC2)n1 | -8.8% (inactive)
11 | COc1ccc(-c2cn3cccnc3n2)cc1NC(=O)c1ccc(C(C)(C)C)cc1 | -1% [at 5.6 µM] (inactive)
12 | Cc1ccc(-c2cn3cccnc3n2)cc1NC(=O)C(C)C | -3.4% [at 7.6 µM] (inactive)
13 | CCOC(=O)N1CCN(c2nc(-c3ccc(OC)c(OC)c3)cc(C(F)(F)F)n2)CC1 | 36.1% (active)
14 | FC(F)(F)c1cc(-c2ccccc2)nc(N2CCN(c3ccccc3)CC2)n1 | -10.6% [at 5.8 µM] (inactive)
15 | CC(=O)N1CCN(c2nc(-c3ccccc3)c3ccccc3n2)CC1 | -11.2% [at 6.7 µM] (inactive)
16 | Fc1ccc(-c2cc(C(F)(F)F)nc(N3CCN(c4ccccc4)CC3)n2)cc1 | 1.9% [at 5.5 µM] (inactive)
17 | CC1CCc2nc(N3CCN(Cc4ccccc4)CC3)nc(C(F)(F)F)c2C1 (centres undefined) | -10.7% [at 5.7 µM] (inactive)

Row | SMILES | inhibition
18 | COc1ccc(C2CC(=O)c3cnc(N4CCN(Cc5ccc6c(c5)OCO6)CC4)nc3C2)cc1 (centres undefined) | 8% [at 4.7 µM] (inactive)
19 | Cc1ccc(-c2cc(C(F)F)nc(N3CCN(c4ccccc4)CC3)n2)cc1 | 21.3% [at 5.8 µM] (inactive)
20 | CCCCOc1ccc(C(=O)Nc2cc(-c3cn4cccnc4n3)ccc2OC)cc1 | 1.7% [at 5.3 µM] (inactive)
21 | COc1ccc(-c2cc(-c3ccc(F)cc3)nc(N3CCN(C)CC3)n2)cc1 | -2.6% [at 5.9 µM] (inactive)
22 | COc1cccc(-c2cc(C(F)(F)F)nc(N3CCN(C)CC3)n2)c1 | -18% [at 6.3 µM] (inactive)
23 | CCCC(CCC)C(=O)Nc1cc(-c2cn3cccnc3n2)ccc1OC | 19.4% [at 6.1 µM] (inactive)
24 | CCN1CCN(c2nc(-c3cccc(Cl)c3)c3c(n2)-c2ccccc2OC3)CC1 | -10.9% [at 5.5 µM] (inactive)
25 | COc1ccc(-c2cn3cccnc3n2)cc1NC(=O)Cc1ccccc1 | 31.2% [at 6.2 µM] (active)
26 | Clc1cccc(-c2nc(N3CCN(C4CCCCC4)CC3)nc3c2COc2ccccc2-3)c1 | -1.5% [at 4.8 µM] (inactive)
27 | CCCCN1CCN(c2nc(-c3ccccc3)c3cc(C)ccc3n2)CC1 | 17.2% [at 5.6 µM] (inactive)
28 | COc1ccc(-c2cn3cccnc3n2)cc1NC(=O)c1ccco1 | -8.1% [at 6.7 µM] (inactive)
29 | O=C(O)CCC(=O)N1CCN(c2nc(-c3ccccc3)c3cc([N+](=O)[O-])ccc3n2)CC1 | 3.6% (inactive)
30 | COc1ccc(-c2cn3cccnc3n2)cc1NC(=O)c1cccc(C(F)(F)F)c1 | 3.7% [at 5.4 µM] (inactive)
31 | CCOC(=O)N1CCN(c2nc(-c3ccc(Cl)cc3)cc(C(F)(F)F)n2)CC1 | -12% [at 5.4 µM] (inactive)
32 | Cc1ccccc1N1CCN(c2nc(-c3ccccc3)c3cc(Br)ccc3n2)CC1 | 0.2% [at 4.8 µM] (inactive)
33 | COc1ccc(-c2cn3cccnc3n2)cc1NC(=O)C1CCCCC1 | 1.2% [at 6.3 µM] (inactive)
34 | Clc1cccc(-c2nc(N3CCN(c4ccccn4)CC3)nc3c2COc2ccccc2-3)c1 | -0.8% [at 4.9 µM] (inactive)
